Max response and Potency data for 34 molecules are collected here from PubChem BioAssay (NCATS).

SMILES strings stand for the structures. Results filed as inconclusive are left out. A number with no mark means an inactive call. The source made the active and inactive calls. The call rests on the fitted dose curve; in most records, active means well fitted curve in the direction sought with a large enough effect; inconclusive means small, poorly fitted or top-dose-only effect, or another doubt; inactive means no such curve, though single readings can be large or run the other way.
On the % scale 0 is the no-effect control and ±100 the full control effect; potency means the concentration at half of the fitted maximal effect.

A short description of the assay: qHTS Assay for Identifying Gametocytocidal Compounds (AID 743244).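 On Max response: actives lower the fluorescent signal which means gametocytes are killed.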 The conditions noted are these: P. falciparum 3D7 stage III-V gametocytes, alamarBlue, 72 h; max response: active compounds read low. The procedure, abridged: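 P. falciparum 3D7 stage III–V gametocytes (20,000 cells/well) were exposed to compounds for 72 h at 37 °C, 5% CO2. AlamarBlue was then added for 24 h; decreased resorufin fluorescence (Ex 525/Em 598 nm) indicated loss of viability.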
In general terms: In qHTS, concentration-response curves come from the screen itself.
`CC(Cc1ccccc1)NCc1ccccc1Cl` (centres undefined): the max response is 9%. Still for that read-out and setting: with `CN1C(=O)[C@@H](NC(=O)c2cc3ccccc3[nH]2)N=C(c2ccccc2)c2ccccc21` the figure was -6.73%; with `CN(C)CCc1c[nH]c2ccc(O)cc12`, -10.2%; with `CCCCCOc1ccc(C2SC(=O)NC2=O)cc1OCC` (centres undefined), 38.7%.

For the molecule `C[C@]12CC[C@H](O)CC1=CC[C@@H]1[C@@H]2CC[C@]2(C)C(=O)CC[C@@H]12`, the max response was -7.96%.

In the case of `CNC(C)Cc1ccccc1OC` (centres undefined), the max response was 0.178%. The same measure, in the same setting: under `CCCCC1C(=O)NC(=O)N(C2CCCCC2)C1=O` (centres undefined) stands -2.42%. Regarding `CCC1(c2ccccc2)CCC(=O)NC1=O` (centres undefined), the max response was -3.28%. As to `CN(C)C(=S)SC(=S)N(C)C`, the Potency was 0.794 µM (active).

As to `Nc1ccc(N)cc1`, the max response is -1.22%. The same measure, in the same setting: under `CCOC(=O)NC(C)(C)Cc1ccc(Cl)cc1` stands -1.19%; under `CCC(=O)OC1(c2ccccc2)CCN(C)CC1`, -1.1%. As for `Clc1ccc(CSC(Cn2ccnc2)c2ccc(Cl)cc2Cl)cc1` (centres undefined), the Potency is 3.98 µM (active). As to `COc1cc(N)c(Cl)cc1C(=O)NC1CN2CCC1CC2` (centres undefined), the max response was -2.64%. In the case of `C=CC[C@]1(O)CC[C@H]2[C@@H]3CCC4=CC(=O)CCC4=C3C=C[C@@]21C`, the max response is 1.81%. As for `COc1cc(CC(C)N)cc2c1OCO2` (centres undefined), the max response is -6.22%.

Regarding `CCN(CC)CCOC(=O)C(C)(c1ccccc1)c1ccccc1`, the max response was 10.8%. Same read-out and setting: under `Oc1ccc2[nH]cc(CCCCN3CC=C(c4ccccc4)CC3)c2c1` stands -6.56%; under `C[C@@H]1CN(C2CCC(C#N)(c3ccc(F)cc3)CC2)CC[C@]1(C(=O)O)c1ccccc1` (some centres undefined), -3.29%. Consider `CC(C(O)c1ccccc1)N(C)CCOC(c1ccccc1)c1ccccc1` (centres undefined), for which the Potency is 5.01 µM (active). In the case of `c1cc2c(c(N3CCNCC3)c1)OCCO2`, the max response is -8.91%.

With `CN1C(=O)CN=C(c2ccccc2)c2cc(Cl)ccc21`, the max response was -5.96%. Take `CCC1(CC)C(=O)NC(=O)NC1=O`: the max response is -6.5%. As for `CCS(=O)(=O)C(C)(C)S(=O)(=O)CC`, the max response was 4.59%. Regarding `NC(N)=NN=C(/C=C/c1ccc([N+](=O)[O-])o1)/C=C/c1ccc([N+](=O)[O-])o1`, the Potency is 7.94 µM (active). For the molecule `Clc1ccc(CO/N=C(\Cn2ccnc2)c2ccc(Cl)cc2Cl)c(Cl)c1`, the Potency was 10 µM (active). Consider `Cc1nnc2n1-c1sc(CCc3ccc(CC(C)C)cc3)cc1C(c1ccccc1Cl)=NC2C` (centres undefined), for which the max response is -7.02%. In the case of `CN(C)C(=O)Oc1cc(OC(=O)N(C)C)cc(C(O)CNC(C)(C)C)c1` (centres undefined), the max response was 14.4%. On to `COP(=S)(OC)Oc1ccc(S(N)(=O)=O)cc1`, for which the max response was 5.01%. Take `CC(Cc1ccc2c(c1)OCO2)NO` (centres undefined): the max response was -6.74%. For `CCCC(C)C1(CC)C(=O)N=C(S)NC1=O` (centres undefined), the max response was 6.11%. Same read-out and setting: with `CC(C)=CCN1CC[C@@]2(C)c3cc(O)ccc3C[C@@H]1[C@@H]2C` the figure was -13.8%; with `Cc1c(Cl)c(=O)oc2cc(OP(=O)(OCCCl)OCCCl)ccc12`, 22.1%.

For the molecule `NC1(c2ccccc2)CCCCC1`, the max response is 3.42%.
